According to PubChem BioAssay (NCATS):
Results filed as inconclusive are left out. Calls of active or inactive are those of the source. Calls follow the shape of the dose curve; as a rule, active = well fitted cell-killing curve with a large enough effect; inconclusive = small, poorly fitted or top-dose-only effect, or effect the other way; inactive = flat fitted curve, though single readings scatter.

Assay: MultiTox-Fluor Cytotoxicity Assay - LYMP1-002 - Live Cells (AID 955)
Conditions: LYMP1-002 lymphoblastoid live-cell protease fluorescence viability; series mostly up to 46.1 µM; viability change, negative = cytotoxic: at the top concentration
Source text: NIH Chemical Genomics Center [NCGC]
NIH Molecular Libraries Screening Centers Network [MLSCN]
National Institutes of Environmental Health Sciences [NIEHS]
National Toxicology Program [NTP]
We have developed a 1536-well cell-based assay for quantitative high throughput screening (qHTS) against a number of cell lines to determine in vitro cytotoxicity of small molecules. This particular assay uses a human lymphoblastoid cell line (LYMP1-002) purchased from Coriell Institute.
NCGC Assay Protocol Summary:
The MultiTox-Fluor Cytotoxicity Assay (Promega) is a homogeneous method to simultaneously measure the relative number of live and dead cells in culture by detecting changes in cell membrane integrity. There are two fluorogenic peptide substrates in the assay reagent. Viable cells are determined when the cell-permeant substrate (GF-AFC) enters the cell and is cleaved by protease from live cells resulting in liberated fluorophore. This live-cell protease activity restricted to viable cells is proportional to cell number. The dead cells are determined by using fluorogenic cell-impermeant peptide substrate (bis-AAF-R110) which cleaved by dead cell proteases leaking from damaged cell membrane.
Using the MultiTox-Fluor Cytotoxicity Assay, the relative number of live cells was measured in the lymphoblastoid cell line with complete culture medium following compound treatment for 16 hours. The assay was performed in opaque black Kalypsys 1536-well plates. In the screen, tetraoctylammonium bromide was used as positive control. Library compounds were measured for their ability to cause acute toxicity in the cell line, as reflected by a decrease in live cell protease activity, in a concentration-dependent manner. […] AC50 values were determined from concentration-response data modeled with the standard Hill equation.
qHTS protocol for MultiTox-Fluor Cytotoxicity assay
[Step] [Parameter] [Value] [Description]
1. Reagent; 5 uL; 2500 lymphoblastoid cells/well
2. Time; 5 hr; 37 C incubation
4. Controls; 23 nL; Tetraoctylammonium bromide 6.4pM to 92 uM
5. Time; 16 hr; 37 C incubation
6. Reagent; 5 uL; MuliTox-Fluor Assay reagent
7. Time; 60 min; Room Temperature
8. Detection; live-cell fluorescence (Ex/Em=405/510); EnVision plate reader
Keywords: cell viability, cytotoxicity, lymphoblastoid cell line, fluorescence, NTPHTS, NTPHTS_NCGC, NIEHS, EPA, DSSTox, MLSMR, MLSCN, NIH Roadmap, qHTS, NCGC
% is scaled to controls: 0 for no effect and ±100 for the full control effect; potency is read from the fitted curve at half-maximal effect.

Structure (SMILES) | viability change, negative = cytotoxic | Potency
CCc1cc(C(N)=S)ccn1 | 7.68% (inactive) | 
Cc1ccnc2c1NC(=O)c1cccnc1N2C1CC1 | -8.11% (inactive) | 
CC[C@H](C)C(=O)O[C@H]1C[C@@H](C)C=C2C=C[C@H](C)[C@H](CC[C@@H]3C[C@@H](O)CC(=O)O3)[C@H]21 | -10.6% (inactive) | 
O=C(N[C@H](CO)[C@H](O)c1ccc([N+](=O)[O-])cc1)C(Cl)Cl | -0.508% (inactive) | 
NC(N)=NC(N)=NCCc1ccccc1 | 0.633% (inactive) | 
COc1ccc2cc3[n+](cc2c1OC)CCc1cc2c(cc1-3)OCO2 | -10.8% (inactive) | 
Cc1cc(NS(=O)(=O)c2ccc(N)cc2)no1 | -10.3% (inactive) | 
NNC(=O)c1ccncc1 | -0.384% (inactive) | 
Cc1ncc([N+](=O)[O-])n1CCO | -9.48% (inactive) | 
N=C(N)c1ccc(OCCCCCOc2ccc(C(=N)N)cc2)cc1 | -20.4% (inactive) | 
CN(C)c1ccc(C(=C2C=CC(=[N+](C)C)C=C2)c2ccc(N(C)C)cc2)cc1 |  | 10 µM (active)
CC1=NN(c2ccccc2)C(=O)C1 | 3.51% (inactive) | 
Cc1nnc(NS(=O)(=O)c2ccc(N)cc2)s1 | 6.18% (inactive) | 
C[C@]12C=CC(=O)C=C1CC[C@@H]1[C@@H]2C(=O)C[C@@]2(C)[C@H]1CC[C@]2(O)C(=O)CO | -3.37% (inactive) | 
CC(=O)[C@H]1CC[C@H]2[C@@H]3CCC4=CC(=O)CC[C@]4(C)[C@H]3CC[C@]12C |  | inactive
O=C(O)c1cc(=O)[nH]c(=O)[nH]1 | 6.7% (inactive) | 
Cc1noc(NS(=O)(=O)c2ccc(N)cc2)c1C | -6.6% (inactive) | 
